BLM helicase inh-1: qHTS Assay for Inhibitors of Bloom's syndrome helicase (BLM). 350,000 tested, 0.2% active. recombinant BLM DNA unwinding, fluorescence dequenching. Potency, µM (titrated, usually from 56.1 µM), for inactives: top-dose activity change, negative = inhibition, hits mostly inhibitors. RecQ-like DNA helicase BLM (Homo sapiens), P54132;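 further: plate controls were vehicle for no effect and no enzyme for full effect; nearly all actives have a fitted effect of over 35% in size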
Target sequence (P54132 whole entry, looked up): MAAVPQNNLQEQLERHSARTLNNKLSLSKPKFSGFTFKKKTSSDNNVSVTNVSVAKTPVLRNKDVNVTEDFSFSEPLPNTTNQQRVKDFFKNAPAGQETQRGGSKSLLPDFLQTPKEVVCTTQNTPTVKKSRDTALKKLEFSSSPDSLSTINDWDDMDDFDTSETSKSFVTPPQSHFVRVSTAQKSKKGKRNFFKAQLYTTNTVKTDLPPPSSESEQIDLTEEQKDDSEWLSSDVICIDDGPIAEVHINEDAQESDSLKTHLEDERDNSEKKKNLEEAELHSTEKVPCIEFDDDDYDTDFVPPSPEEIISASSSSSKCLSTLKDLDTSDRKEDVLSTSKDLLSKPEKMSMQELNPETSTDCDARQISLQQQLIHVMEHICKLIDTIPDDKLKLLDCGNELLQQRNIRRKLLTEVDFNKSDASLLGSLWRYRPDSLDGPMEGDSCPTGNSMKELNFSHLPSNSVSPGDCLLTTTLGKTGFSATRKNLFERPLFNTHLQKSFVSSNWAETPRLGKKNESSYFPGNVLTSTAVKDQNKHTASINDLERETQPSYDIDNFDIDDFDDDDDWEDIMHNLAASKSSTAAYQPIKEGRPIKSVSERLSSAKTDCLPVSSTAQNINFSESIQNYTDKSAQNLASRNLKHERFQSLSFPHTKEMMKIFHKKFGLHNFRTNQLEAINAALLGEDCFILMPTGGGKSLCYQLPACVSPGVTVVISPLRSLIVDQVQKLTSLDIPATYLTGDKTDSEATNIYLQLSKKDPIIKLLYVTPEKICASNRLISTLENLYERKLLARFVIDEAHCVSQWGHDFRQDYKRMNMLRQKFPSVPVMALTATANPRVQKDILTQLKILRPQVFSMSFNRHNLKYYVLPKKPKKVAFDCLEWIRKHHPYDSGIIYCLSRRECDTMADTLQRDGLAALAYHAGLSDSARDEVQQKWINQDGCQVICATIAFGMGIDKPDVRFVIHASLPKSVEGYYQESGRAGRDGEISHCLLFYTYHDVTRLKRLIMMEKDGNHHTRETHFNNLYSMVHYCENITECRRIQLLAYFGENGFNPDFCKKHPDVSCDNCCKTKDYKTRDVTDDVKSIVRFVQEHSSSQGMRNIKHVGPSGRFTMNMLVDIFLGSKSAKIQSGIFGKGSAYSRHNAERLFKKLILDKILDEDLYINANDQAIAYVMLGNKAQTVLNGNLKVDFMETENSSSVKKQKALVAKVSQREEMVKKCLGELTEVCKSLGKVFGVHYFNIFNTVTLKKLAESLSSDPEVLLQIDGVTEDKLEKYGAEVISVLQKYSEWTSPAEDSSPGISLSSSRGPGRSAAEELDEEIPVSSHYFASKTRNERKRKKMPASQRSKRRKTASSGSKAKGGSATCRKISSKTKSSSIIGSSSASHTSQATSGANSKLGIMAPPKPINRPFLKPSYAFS
WRN helicase inh-1: qHTS for Inhibitors of WRN Helicase; Bifunctional 3'-5' exonuclease/ATP-dependent helicase WRN (Homo sapiens), Q14191; WRN helicase unwinding, fluorescent forked duplex, kinetic; Potency, µM (titrated, usually from 114 µM), inactives show at the highest dose activity change, negative = inhibition, usual class: inhibitors; 360,000 tested, 0.46% active; AID 651768, 2012; further: on the % scale 0 is the no-effect control and ±100 the full control effect; nearly all actives have a fitted effect of over 55% in size
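Fluorescence dequenching readout, ex 525 nm/em 598 nm, kinetic mode: forked duplex DNA (100 nM final) with adjacent fluorophore and quencher unwound by WRN (20 nM final) with 2 mM ATP. Compound preincubation 15 min, room temperature.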
TR SRC2 fluor cs: Total Fluorescence Counterscreen for Inhibitors of the Interaction of Thyroid Hormone Receptor and Steroid Receptor Coregulator 2; TRb/SRC2 Texas Red total fluorescence interference; Potency, µM (series often up to 106 µM), for the others: at the top dose fluorescence change, negative = quenching; 280,000 tested, 0.29% active; active means well fitted curve in either direction with a large enough effect; inconclusive means small, poorly fitted or top-dose-only effect; further: on the % scale 0 is the no-effect control and ±100 the full control effect
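Human TRb ligand-binding domain at 0.6 uM with 20 nM Texas Red SRC2 peptide in Tris buffer containing 1 uM T3 and 5% DMSO, incubated with compound 5 h at ambient temperature. Total fluorescence (555/632 nm) calculated as parallel + 2 × perpendicular.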
RECQ1 inh-1: qHTS Assay for Inhibitors of RecQ-Like Dna Helicase 1 (RECQ1); RECQ1 DNA unwinding, red fluorescence kinetic read; AID 2549, 2010; ATP-dependent DNA helicase Q1 (Homo sapiens), P46063; 240,000 tested, 0.54% active; Potency, µM (titrated, usually from 57.3 µM), for inactives: top-dose activity, negative = inhibition, hits mostly inhibitors;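 further: plate controls were vehicle for no effect and no enzyme for full effect; nearly all actives have a fitted effect of over 30% in size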
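50 nM RECQ1T1 preincubated 15 min with compound in Tris pH 8.0 buffer with MgCl2, DTT, Tween-20 and 2.5 ug/ml poly(dI-dC); started with 200 nM TAMRA/BHQ-2 forked duplex and 2 mM ATP. Unwinding read as fluorescence (525/598 nm), two reads 2 h apart.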
TRb-SRC2 inh: qHTS for Inhibitors of the Interaction of Thyroid Hormone Receptor and Steroid Receptor Coregulator 2; TRbeta-SRC2 peptide binding, fluorescence polarization; receptor liganded with 1 µM T3; AID 1469, 2008; Potency, µM (titrated, usually from 106 µM), without a hit: at the top dose activity change, negative = inhibition, actives largely listed as inhibitors; 280,000 tested, 0.065% active; Thyroid hormone receptor beta (Homo sapiens), P10828;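 further: plate controls were bound peptide for no effect and peptide without receptor for full effect; nearly all actives have a fitted effect of over 50% in size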
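Binding of a 20-amino-acid Texas Red SRC2 peptide (20 nM) to TRb ligand-binding domain (0.6 uM) with agonist T3 at 1 uM was followed by fluorescence polarization after a 5 hr room-temperature incubation.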
APE1 inh: qHTS Assay for Inhibitors of the Human Apurinic/apyrimidinic Endonuclease 1 (APE1) | DNA repair nuclease/redox regulator APEX1 (Homo sapiens), P27695 | recombinant APE1, TAMRA/BHQ-2 abasic DNA cleavage fluorescence | Potency, µM (highest dose often 65.8 µM), for inactives: top-dose activity change, negative = inhibition, most hits filed as inhibitors | 350,000 tested, 0.35% active | AID 2517, 2012;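 further: plate controls were vehicle for no effect and reference inhibitor for full effect; nearly all actives have a fitted effect of over 55% in size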
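Activity was derived from the fluorescence gain between first and third kinetic reads (60 s intervals, ex 525/em 598 nm) after 50 nM THF-abasic TAMRA/BHQ-2 duplex was added to 0.75 nM APE1 preincubated 15 min with compound.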
RECQ1 inh-2: Confirmation qHTS Assay for Inhibitors of RecQ-Like Dna Helicase 1 (RECQ1) - Round 2 Cherry Picks. shares compounds with RECQ1 inh-1. recombinant RECQ1 DNA unwinding, red fluorescence. Potency, µM (top dose mostly 119 µM), without a hit: top-dose activity, negative = inhibition, hits mostly inhibitors. 1,100 tested, 15% active. AID 504841, 2011; further: on the % scale 0 is the no-effect control and ±100 the full control effect; nearly all actives have a fitted effect of over 50% in size
WRN helicase inh-2: qHTS for Inhibitors of WRN Helicase: Confirmatory Assay for Cherry-picked Compounds; shares compounds with WRN helicase inh-1; WRN helicase DNA unwinding, fluorescence kinetic; Potency, µM (top dose mostly 57.1 µM), without a hit: at the top dose activity, negative = inhibition, most hits filed as inhibitors; 610 tested, 63% active; further: nearly all actives have a fitted effect of over 65% in size
TO DNA binding: qHTS for Inhibitors of WRN Helicase: Thiazole Orange DNA Binding Counterscreen. thiazole orange DNA binding displacement, fluorescence. 610 tested, 10% active. AID 720499, 2013. shares compounds with WRN helicase inh-1. Potency, µM (series often up to 57.1 µM), without a hit: at the top dose activity change, negative = inhibition, hits mostly inhibitors;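 further: drop in dye fluorescence marks compound binding to DNA; on the % scale 0 is the no-effect control and ±100 the full control effect; nearly all actives have a fitted effect of over 60% in size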
BLM helicase inh-2: qHTS for Inhibitors of WRN Helicase: BLM Helicase Counterscreen for WRN Inhibitors; AID 720503, 2013; Recombinant BLM helicase DNA unwinding, red fluorescence; 610 tested, 60% active; shares compounds with WRN helicase inh-1; Potency, µM (series often up to 57.1 µM), inactives show at the highest dose activity change, negative = inhibition, actives largely listed as inhibitors; further: nearly all actives have a fitted effect of over 60% in size
* = called active by the depositor; i = inactive; ? = inconclusive; / = no result given; [ ] = another dose, or the depositor's remark. This is a sample that favours compounds with a hit; in the whole collection about 0.91% have one here. Unless noted, the call rests on the fitted dose curve; in most records, active means well fitted curve in the direction sought with a large enough effect; inconclusive means small, poorly fitted or top-dose-only effect, or another doubt; inactive means no such curve, though single readings can be large; an effect the other way counts as inactive or inconclusive. Potency means the concentration at half of the fitted maximal effect.

SMILES	BLM helicase inh-1	WRN helicase inh-1	TR SRC2 fluor cs	RECQ1 inh-1	TRb-SRC2 inh	APE1 inh	WRN helicase inh-2	TO DNA binding	BLM helicase inh-2	others
C=CCN1C(=O)/C(=C/c2cccs2)C(=O)NC1=S	0.0%	0.474µM*	-7.4%	-14.6%	6.6%	2.7%	-17.2%	1.6%	?
COc1cc(OC)c(OC)cc1/C=C1/C(=O)NC(=O)N(Cc2ccccc2)C1=O	-3.4%	79.4µM*	1.6%	-6.3%	-4.3%	-3.7%	?	-7.3%	?
CNP(=O)(OC)Oc1ccc(C(C)(C)C)cc1Cl (stereo not given)	/	/	1.9%[201 µM]	/	-2.3%[201 µM]	/	/	/	/
CCOC(=O)C1CCCN(c2ccc([N+](=O)[O-])c3nonc23)C1 (stereo not given)	-10.5%	?	50.1µM*[fluorescent]	28.2µM*	?	?	24.1µM*	i	24.1µM*	RECQ1 inh-2=56.2µM*
O=[N+]([O-])c1cc(S(=O)(=O)c2ccc(O)c([N+](=O)[O-])c2)ccc1O	39.6%	?	-1.2%	-15.1%	-1.7%	?	19.2µM*	-9.7%	?
COc1ccccc1N1C(=O)NC(=O)/C(=C\c2cnn(-c3ccccc3)c2)C1=O	-11.7%	?	-3.7%	-3.3%	-7.6%	-0.7%	/	/	/
CN(C)c1ccc(/C=C/c2cc[n+](C)c3ccccc23)cc1	7.5%	35.5µM*	3.1%	15.6%	2.4%	2.0%	17.1µM*	15.2µM*	21.5µM*
Cc1ccccc1N1C(=O)NC(=O)/C(=C\c2ccc3c(c2)CCCN3Cc2ccccc2)C1=O	-22.5%	13.4µM*	0.0%	3.4%	6.8%	-0.6%	?	6.8%	24.1µM*
CCOP(=S)(OCC)OC(Cl)C(Cl)(Cl)Cl (stereo not given)	/	/	-3.0%[201 µM]	/	-5.2%[201 µM]	/	/	/	/
COc1cc(/C=C2/C(=O)NC(=O)N(c3ccccc3)C2=O)ccc1O	-11.5%	?	0.3%	-5.6%	-4.5%	-6.1%	/	/	/
CC(COc1ccc(Oc2ccccc2)cc1)Oc1ccccn1 (stereo not given)	/	/	0.1%[201 µM]	/	-2.2%[201 µM]	/	/	/	/
Cc1cc(/C=C2/C(=O)NC(=O)N(c3ccc(Br)cc3)C2=O)c(C)n1C	-3.4%	-10.3%	-1.9%	-9.9%	-2.8%	3.6%	/	/	/
